Shown are actives, neighbours in structure and some others; about 1.3% of the full set was active somewhere.
NCOA1 inh: inhibitors of human steroid receptor coactivator 1 (SRC1). Q15788. HEK293 GAL4-SRC1 luciferase reporter, luminescence. inhibition, % at 3.6 µM. actives 0.12% (n = 360,000);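 active means inhibition above the campaign mean plus 3 SD, with each screening campaign given its own cutoff, cut at about 60% in these data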;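 further: 0% = DMSO treated cells and 100% = gossypol at 36 µM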
NCOA2 inhibitor: inhibits human steroid receptor coactivator 2; actives 0.17% (n = 370,000); inhibition, % at 9 µM; HEK293 GAL4-SRC2 luciferase reporter, luminescence;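 active means inhibition above the mean inhibition of all tested compounds plus 3 SD, set per campaign, cut at about 52% in these data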;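 further: 0% = DMSO treated cells and 100% = cells given Gossypol at 36 µM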
COUP-TFII inh: inhibitors of human COUP-TFII (NR2F2) | P24468 | HEK293T NGFI-A luciferase reporter, luminescence | inhibition, % at 8.6 µM | actives 0.7% (n = 370,000) | AID 686940;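 active means inhibition above a per-plate cutoff, mean inhibition of test wells between control levels plus 3 SD, cut at about 38% in these data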;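 further: cells cotransfected with COUP-TFII expression vector driving the NGFI-A reporter; 0% = median of COUP-TF2 test wells and 100% = reporter-only cells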
Gli-Sufu block: antagonists of Gli-Sufu signaling; actives 0.74% (n = 340,000); Sufu-KO-LIGHT fibroblasts, Gli luciferase reporter luminescence; inhibition, % at 5 µM;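 active means inhibition above about 55%, limit read from the data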;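 further: 0% = DMSO-treated cells and 100% = wells with medium but no cells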
LRH-1 inv ag: NR5A2 inverse agonism in reporter assay; O00482; inhibition, % at 3.6 µM; HEK293T StAR-luciferase reporter, LRH-1 transfected, 24 h; AID 602396; actives 0.13% (n = 360,000);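 active means inhibition above the mean inhibition of all tested compounds plus 3 SD, cut at about 73% in these data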;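 further: 0% = DMSO wells and 100% = reporter-only cells lacking LRH-1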
SRC3 inh: inhibits human SRC3 coactivator; HEK293 GAL4-SRC3 luciferase reporter, luminescence; AID 588352; actives 0.17% (n = 360,000); Q9Y6Q9; inhibition, % at 3.6 µM;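 active means inhibition above a per-campaign cutoff, the mean of all compounds plus 3 SD, cut at about 60% in these data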;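 further: 0% = DMSO-treated cells and 100% = gossypol-treated cells at 36 µM; higher means less SRC3-driven luciferase light from the GAL4 reporter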
An asterisk follows results filed as active; . = no result given; ! = a repeat was not active.

SMILES	NCOA1 inh	NCOA2 inhibitor	COUP-TFII inh	Gli-Sufu block	LRH-1 inv ag	SRC3 inh
N=c1n(Cc2ccccc2)c2ccccc2n1CC(O)COc1ccc(Cl)cc1Cl (stereo not drawn)	-22	-6	-3	56*	-1	16
O=[N+]([O-])c1ccc(O)c(/C=N/Nc2nc3ccccc3[nH]2)c1	17	8	-34	12	91*	64*
O=C1C2C3C=CC(C3)C2C(=O)N1c1ccc(Cc2ccncc2)cc1 (stereo not drawn)	19	1	27	-3	26	18
COc1ccc(-c2c(Cc3ccccc3)nc(NC(=O)c3ccccc3)n2Cc2ccccc2)cc1	.	6	-4	.	.	.
O=C(Nc1ccc(OC(F)(F)F)cc1)Nc1cccc([N+](=O)[O-])c1	-2	-5	-6	40	29	62*
Cn1c(/C=C/c2ccc(Cl)cc2Cl)c([N+](=O)[O-])c(=O)n(C)c1=O	46	-19	-18	7	6	75*
O=C(Nc1ccc(Cn2cccn2)cc1)c1ccc(COc2ccc(Br)cc2)cc1	9	-5	1	17	-13	12
C#Cc1ccc([C@@H]2C=C(C(=O)N3CCN(Cc4ccccc4)CC3)O[C@H](OCCCCO)C2)cc1	60	.	.	.	89*	55
NS(=O)(=O)c1ccc(OCCCN2CCC(C(O)(c3ccccc3)c3ccccc3)CC2)cc1	.	16	-13	.	.	.
N#Cc1nc(N2CCCCC2)nc(N2CCOCC2)n1	-2	1	10	-18	14	-9
CS(=O)(=O)c1ccc(Sc2nc3ccccc3s2)c([N+](=O)[O-])c1	11	.	.	9	20	73*
Cc1ccc(Nc2nc(-c3c(C)nc4ccccn34)cs2)cc1	-45	38	-48	62*	-3	17
Cc1nc2c(O)c3c(c(O)c2nc1C)C1C=CC3CC1	89*	62*	-11	4	95*	91*
C/C(=N\NC(=O)c1cccc(Br)c1)c1ccccn1	-30	-34	-1	89*	-78	-29
Cc1ccc(S(=O)(=O)Nc2cccc3cccnc23)c([N+](=O)[O-])c1	-8	-86	-6	61*	-7	-17
COc1ccccc1CNC(=O)NNC(=O)CCn1nc(C)c([N+](=O)[O-])c1C	.	-1	4	.	.	.
C(/C=C\c1ccco1)=NN1CCN(Cc2cccc3ccccc23)CC1	.	-25	-1	.	.	.
O=[N+]([O-])c1ccc(O)c(/C=N/Nc2ccccn2)c1	27	20	-25	72*	39	49
O=C(c1cc(COc2ccc(F)cc2Cl)on1)N1CCCCCC1	-74	-35	-34	-66	-90	-63
CCN(C(=O)CSc1nnc(C)n1Cc1ccccc1)C1CCS(=O)(=O)C1 (stereo not drawn)	1	-35	2	-23	13	23
Cc1nc(N2CCN(C(=O)c3ccco3)CC2)c2c3c(sc2n1)CC(C)CC3 (stereo not drawn)	-26	-3	0	79*	-10	9
C=C1C(=O)C2=CC1CCC(=O)C1(C)CCC(OC(C)=O)C(C)(C)C1CC2O (stereo not drawn)	51	48	34	16	46	64*
CC(OC(=O)C1=NN(c2ccccc2)C(=O)CC1)C(=O)NC1CCCCC1C (stereo not drawn)	-22	-3	6	-7	10	13
CCOc1ccc(-n2c(C)c(C(C)=O)c3cc(O)ccc32)cc1	61*	4	9	-7	4	56
Cc1cc(C)cc(C(=O)OCC(=O)NCc2cccs2)c1	7	8	0	-10	16	17
SMILES	NCOA1 inh	NCOA2 inhibitor	COUP-TFII inh	Gli-Sufu block	LRH-1 inv ag	SRC3 inh
CCOc1ccc(-n2c(SCc3ccc(C#N)cc3)nnc2-c2ccco2)cc1	.	27	-18	.	.	.
COc1ccc(C2C(C(=O)Nc3cc(Cl)ccc3F)CCC(=O)N2c2ccc(OC)cc2)cc1 (stereo not drawn)	.	2	3	.	.	.
O=C(c1cc(-c2ccc(Cl)cc2)nc2ccccc12)N1CCN(c2ncccn2)CC1	.	19	0	.	.	.
O=S1(=O)C=CCN1Cc1cn(Cc2ccc(C(F)(F)F)cc2)nn1	.	7	-5	.	.	.
O=C(Nc1ccc([N+](=O)[O-])cc1)c1ccc(Cn2cc([N+](=O)[O-])cn2)cc1	54	-26	0	25	78*	48
CC1=[N+](C)c2c(ccc3cccnc23)C1(C)C	18	14	77*	87*	59	34
On1onc2c3cc(-c4ccccc4)nc3ccc21	-70	-17	32	65*	-41	-8
C/C(Cl)=C\Cn1c(NCCc2ccccc2)nc2c1c(=O)n(C)c(=O)n2C	-6	1	11	82*	18	20
CCOC(=O)C(C(C)=O)c1c(Br)c(O)c(O)c2c(C(=O)c3ccc(C)cc3)coc12 (stereo not drawn)	59	-1	31	50	67	80*
O=C(CC(Nc1ccccc1)C(=O)O)c1ccccc1 (stereo not drawn)	-108	-46	-35	-82	-89	-67
N=c1c2c(-c3ccccc3)c(-c3ccccc3)n(Cc3ccco3)c2ncn1CCCn1ccnc1	56	-34	25	26	35	68*
Cc1ccc(Cl)cc1NC1=C/C(=N\S(=O)(=O)c2cccs2)c2ccccc2C1=O	72*!	-29	-1	11	6	85*!
O=C(Nc1ncccc1O)c1cccc(S(=O)(=O)N2CCN(c3ccc(F)cc3)CC2)c1	-19	-4	1	1	-18	17
COc1ccc(NC(=O)CN(C)C(=O)c2c(-c3ccccc3Cl)noc2C)cc1	-20	-21	-9	-9	1	12
CCOC(=O)COc1cccc2c(=O)n(CC(=O)N3CCC(C)CC3)ccc12	-17	-16	8	-2	17	-2
COc1cc(C2C(C#N)=C(N)Oc3cc(N)ccc32)cc(OC)c1OC (stereo not drawn)	-4	15	-14	55*	-8	22
Cc1cc(-c2ccc(C)c(S(=O)(=O)NCCCN3CCCCCC3)c2)on1	-25	-3	-11	18	-6	-5
CCCC[C@H]1C2CC(OC(=O)Nc3ccc(C(F)(F)F)cc3)C(C2)[C@H]2CCCCN21 (stereo partly drawn)	.	-2	23	.	.	.
O=C(NN=Cc1c(O)ccc2ccccc12)c1ccncc1	41	40	-13	87*	91*	75*
CN=c1scc(-c2ccc(F)cc2)n1/N=C/c1ccc(O)c(O)c1	-83	11	22	58*	-145	-82
COc1ccc(-c2cn3c(C)c(C(=O)N4CCN(c5ccc(F)cc5)CC4)sc3n2)cc1	9	-1	1	-10	-1	2

Source: PubChem (several laboratories)
